Rows were chosen to be rich in hits. Some 11% of all compounds tested hit in one or more screens of this group.
G9a inh – G9a (human) methyltransferase inhibition; G9a H3K9 monomethylation, AlphaScreen, 2 h; Potency, µM (top dose mostly 102 µM), inactives show top-dose activity, negative = inhibition, actives largely listed as inhibitors; 8.8% of 350,000 active; AID 504332; note: potency is the fitted concentration of half-maximal effect; % is set by controls: 0 for no effect and ±100 for the full control effect; nearly all actives have a fitted effect of over 75% in size
Target sequence (Q96KQ7 913-1193 limits assumed): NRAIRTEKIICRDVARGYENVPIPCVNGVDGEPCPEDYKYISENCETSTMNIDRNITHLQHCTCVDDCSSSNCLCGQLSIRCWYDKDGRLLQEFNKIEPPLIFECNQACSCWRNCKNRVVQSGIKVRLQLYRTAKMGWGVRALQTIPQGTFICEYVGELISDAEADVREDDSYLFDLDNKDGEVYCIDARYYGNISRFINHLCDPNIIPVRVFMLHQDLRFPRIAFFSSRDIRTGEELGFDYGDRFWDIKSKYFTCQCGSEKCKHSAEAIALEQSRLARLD
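AlphaScreen detection with an anti-monomethyl H3K9 antibody quantified product after a 2 h room-temperature reaction containing 500 nM biotinylated H3K9 peptide, 20 µM SAM and 20 nM enzyme, which had been preincubated 15 min with compound.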
PI5P4Ka inh – inhibitors of human PI5P4K alpha | P48426 | PI5P4Kalpha enzyme, ADP-Glo luminescence, 60 min; active compounds read low | max response, % | 1.2% of 330,000 active | AID 652105; active = max response of -50% or lower; inconclusive = between -30% and -50%; inactive = -30% or higher; note: value at the top dose of about 77 µM; % is set by controls: 0 for no effect and ±100 for the full control effect
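PI5P4Kalpha ADP-Glo assay; 5 microM ATP final; 60 min RT reaction; HEPES pH 7.4/EGTA/CHAPS, 5% DMSO; controls lacking substrate or enzyme; luminescent end-point.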
BAZ2B inh – blocks human BAZ2B; Q9UIF8; AlphaScreen BAZ2B-H3K14Ac peptide displacement; Potency, µM (series often up to 114 µM), for the others: top-dose activity change, negative = inhibition, actives largely listed as inhibitors; 4.4% of 360,000 active; AID 504333; note: potency is the fitted concentration of half-maximal effect; % is set by controls: 0 for no effect and ±100 for the full control effect; nearly all actives have a fitted effect of over 60% in size
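BAZ2B 50 nM plus b-H3(5-23)K14Ac 50 nM, PBS pH 7.4/0.01% Tween-20, 30 min RT; compound added (max 110 uM), 30 min RT; streptavidin donor/Ni-chelate acceptor beads 10 ug/mL final, 20 min dark; AlphaScreen read.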
JMJD2A Tudor inh – inhibitors of human JMJD2A Tudor domain. Potency, µM (doses to about 114 µM), for the others: at the highest dose activity change, negative = inhibition, most hits filed as inhibitors. AID 504339. 4.4% of 390,000 active. AlphaScreen JMJD2A-Tudor / H3K4me3 peptide binding. O75164; note: potency is the fitted concentration of half-maximal effect; % is set by controls: 0 for no effect and ±100 for the full control effect; nearly all actives have a fitted effect of over 50% in size
HP1b chromo inh – HP1-beta chromodomain-methylated histone interaction inhibition. P83916. AlphaScreen HP1-beta / biotin-H3K9me3 peptide binding. Potency, µM (doses to about 114 µM), for inactives: at the top dose activity change, negative = inhibition, usual class: inhibitors. 0.56% of 390,000 active. AID 540317; note: potency is the fitted concentration of half-maximal effect; nearly all actives have a fitted effect of over 70% in size
Target sequence (P83916 whole entry, looked up): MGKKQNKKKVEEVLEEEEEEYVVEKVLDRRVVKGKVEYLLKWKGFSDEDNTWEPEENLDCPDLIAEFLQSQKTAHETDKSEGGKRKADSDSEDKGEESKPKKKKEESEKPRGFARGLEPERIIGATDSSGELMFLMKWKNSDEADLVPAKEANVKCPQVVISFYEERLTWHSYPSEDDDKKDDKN
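Compound inhibition of the preformed complex between 50 nM HP1-beta and 50 nM biotinylated H3K9me3 peptide was read by AlphaScreen. Buffer was PBS pH 7.4 with 0.01% Tween-20. Incubations ran 30 min at room temperature, with 10 ug/mL donor/acceptor beads.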
L3MBTL1 inh – inhibitors of human L3MBTL1 | Q9Y468 | AlphaScreen L3MBTL1–H3K9me1 peptide binding | Potency, µM (series often up to 57.1 µM), for inactives: at the highest dose activity, negative = inhibition, hits mostly inhibitors | 0.66% of 230,000 active | AID 485360; note: potency is the fitted concentration of half-maximal effect; % is set by controls: 0 for no effect and ±100 for the full control effect; nearly all actives have a fitted effect of over 60% in size
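AlphaScreen assay: L3MBTL1 (50 nM final) was preincubated 30 min at room temperature with biotinylated H3(1-15)K9me1 peptide (75 nM final), then 30 min with library compounds; streptavidin donor and nickel chelate acceptor beads (10 ug/mL final) added, 30 min dark.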
Starred values were filed as active, the others as inactive; ? = inconclusive; nt = no result shown; [ ] = another dose, or the depositor's remark. Unless noted, calls come from the whole dose curve; as a rule, active = well fitted inhibition curve with a large enough effect; inconclusive = small, poorly fitted or top-dose-only effect; inactive = no such curve, though single readings can be large or run the other way.

SMILES	G9a inh	PI5P4Ka inh	BAZ2B inh	JMJD2A Tudor inh	HP1b chromo inh	L3MBTL1 inh
COc1ccccc1CN1CCCCC1C(=O)O (stereo not drawn)	-25%	-3	-9%	35µM*	57%	0%
O=C1c2cccc(Cl)c2C(=O)c2c1cccc2N1CCCC1	nt	4	nt	?	22µM*	nt
CN(C)CCCN(C(=O)c1cccs1)c1nc2cc3c(cc2s1)OCO3	?	1	-38%	-19%	30%	nt
CC(C)NC(=O)c1ccc2c(=O)n(CC3CCCO3)c(=S)[nH]c2c1 (stereo not drawn)	124%[59 µM]	-12	9%	?	27%	nt
Cc1ccc(N=c2sc(C)c(C)n2C)cc1	45µM*	9	?	?	-7%	?
O=c1[nH]c(N/N=C/c2cc3c(cc2[N+](=O)[O-])OCO3)nc2ccccc12	18µM*	5	-36%	-7%	48%	-2%
CCCCN(C(=O)CSCC(=O)Nc1cccc(C)c1)c1c(N)n(CCCC)c(=O)[nH]c1=O	20µM*	-3	17%	-8%	21%	-9%
COCCCNC(=O)C1CCCN(S(=O)(=O)c2ccc3c(c2)oc(=O)n3C)C1 (stereo not drawn)	4%[59 µM]	nt	-3%	-14%	21%	nt
CCOC(=O)C1CCN(C(=O)c2cc3ccc4ccc(C)[nH]c4c3n2)CC1	14µM*	nt	3%[57.1 µM]	-20%	-2%	nt
O=C1Cc2ccccc2C(=O)N1c1ccccc1	14%[59 µM]	0	-2%	-7%	0%	nt
O=C(COC(=O)CCC(=O)c1ccc(F)cc1)Nc1ccc(N2CCOCC2)cc1	50µM*	-13	-7%	-12%	30%	-6%
COc1ccc(S(=O)(=O)Nc2ccc(NC(C)=O)cc2)cc1OC	-4%[12.7 µM]	nt	-2%	-9%	27%	8%[11.4 µM]
O=c1[nH]cccc1-c1nc2cc(Cl)ccc2n1Cc1ccccc1	71µM*	1	-13%	-18%	35%	nt
CCc1ccccc1OCCCCN1CCCCC1	40µM*	9	?	1.8µM*	?	-2%
COc1ccc(C2Nc3cccc4cccc(c34)N2)cc1Br	35µM*	3	45µM*	40µM*	?	nt
Cc1ccc(OCCCNCCO)c(Br)c1	-33%[59 µM]	9	0%	-7%	36%	nt
Cn1c(O)c(/C=C2\C=Nc3ccccc32)sc1=Nc1ccc(C(=O)O)cc1	35µM*	-66*	50µM*	-34%	21%	nt
NC(=O)c1cccc(C[C@H](C(=O)O)N2C(=O)c3ccc(C(=O)O)cc3C2=O)c1	-2%[12.7 µM]	nt	-4%	?	nt	1%
COc1ccc(Oc2nc3c(c(=O)n(C)c(=O)n3C)n2Cc2ccc(Cl)cc2Cl)cc1	-27%[59 µM]	nt	-20%	-30%	29%	nt
O=C(N/N=C/c1cccs1)c1cc(-c2ccc(Cl)s2)[nH]n1	50µM*	-3	?	?	-5%	nt
COc1ccc(CN(Cc2cccnc2)S(=O)(=O)c2ccc(-n3cnnn3)c(C)c2)cc1OC	16µM*	nt	-37%	-24%	10%	-4%
Cc1onc(-c2ccccc2)c1C(=O)N1CCCC1	55%	5	50µM*	-17%	32%	nt
Cc1cc(O)c(C(c2ccc(F)cc2)N2CCCCC2)c(=O)n1Cc1ccco1 (stereo not drawn)	?	nt	-16%	-35%	23%[57 µM]	nt
Cc1nc2ccc(S(=O)(=O)CCC(=O)Nc3ccc(C(C)C)cc3)cc2s1	-4%[59 µM]	nt	-13%	-18%	5%	nt
CCOC(=O)CN1C(=O)S/C(=C/c2ccc(C)o2)C1=O	32µM*	-2	-39%	-22%	1%	-6%
SMILES	G9a inh	PI5P4Ka inh	BAZ2B inh	JMJD2A Tudor inh	HP1b chromo inh	L3MBTL1 inh
CCOC(=O)C1CCN(S(=O)(=O)c2ccc3[nH]c(=O)c(=O)[nH]c3c2)CC1	-2%	-8	-8%	-2%	16%	nt
C/C(=N/NC(=O)c1cnccn1)c1cccs1	-10%[59 µM]	-9	?	25µM*	29%	-9%
O=C(NC(=S)Nc1cccc(C(F)(F)F)c1)c1ccc2nonc2c1	45µM*	3	?	?	?	-29%
Cc1ccc(NC(=S)N2CCC(NC(=O)c3ccc(C)cc3)CC2)cc1	79µM*	1	-1%	-18%	-5%	nt
Cc1ccc2c(c1)c1c3n2CCN(C=O)C3CCC1 (stereo not drawn)	50µM*	16	?	?	-15%	-14%
COc1ccccc1C(=O)C1CCCN(Cc2cccc(OCCO)c2)C1 (stereo not drawn)	20%	0	6%	-10%	15%	-7%
COc1ccc(C(=O)c2ccc(CC#N)s2)cc1	?	-28	?	79µM*	-11%	-11%
CCSc1ncc(Cl)c(C(=O)N(Cc2ccc(C(C)(C)C)cc2)C2CCS(=O)(=O)C2)n1 (stereo not drawn)	-11%[59 µM]	nt	-12%	-25%	26%	nt
COc1ccc(S(=O)(=O)N2CCC(C(=O)Nc3ccccc3)CC2)cc1OC	3%[59 µM]	nt	3%	-9%	20%	nt
COCCNc1nc(NCCOC)c2sc(-c3ccccc3)cc2n1	nt	-4	nt	nt	nt	nt
O=[N+]([O-])c1cccc(-c2nnc(-c3ccccc3)o2)c1	-3%	-2	-33%	-15%	22%	-9%
Cc1ccc(NCC(=O)N=Nc2c(O)[nH]c3ccc([N+](=O)[O-])cc23)cc1	nt	?	-15%	-25%	41%	8%
CC(=O)c1cccc(NC(=O)c2oc(C)nc2C)c1	45µM*	nt	-2%	-17%	-12%	0%
CCc1ccc(NC(=O)CSC2=Nc3ccccc3C3=NC(CCC(=O)NCc4ccco4)C(=O)N23)cc1 (stereo not drawn)	-2%[59 µM]	nt	-14%	-13%	-7%	nt
Cc1[nH]c2ccccc2c1C(c1ccncc1)N1CCC(C)CC1 (stereo not drawn)	28µM*	2	-11%	?	-12%	6%
CNC(=O)C1CCC(Cn2c(=O)[nH]c3ccsc3c2=O)CC1 (stereo not drawn)	-6%[59 µM]	nt	-33%	-13%	14%	nt
NC(=O)c1ccc(NC(=O)COC(=O)c2cc([N+](=O)[O-])ccc2N2CCOCC2)cc1	13µM*	-6	-8%	-14%	7%	3%
CC12CCC(C(=O)NNc3ccccc3)(OC1=O)C2(C)C (stereo not drawn)	56µM*	6	-19%	2%	48%	7%
COc1cc(NC(=O)C2=C(N3CCOCC3)/C(=C/c3ccc(Cl)cc3)CC2)cc(OC)c1OC	13%	0	9%	-16%	25%	2%
O=C(O)c1ccc2c(c1)S(=O)(=O)c1ccccc1C2=O	45µM*	-74*	-32%	-18%	39%	nt
